The text below walks through data of PubChem BioAssay.

The subject of this test is Wnt5a (protein binding on small-molecule microarray). The test can be described thus: Wnt5a binders on small-molecule microarray, primary screen, biophysical, 635/667 nm fluorescence (AID 1142).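 Further: fluorescence read at 667 nm with signal to noise per printed feature.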 As to conditions: 635 nm fluorescence, higher = more signal.
`C=CC[C@@H]1C=C[C@H](ON=C[C@@H](C)[C@H](OCc2ccccc2)C(C)C)[C@@H](CO)O1` had a composite z-score of -0.2.
The figure for `COC(=O)CC=C[C@@H](C)[C@@H](C=NOC(C)CN1CCCc2nc(C)c(C)cc21)OC` (some centres not stated) is 0.17; for `CC(CCN1CCCCc2nc(C)c(C)cc21)=NOC[C@@H](C)[C@H](OCc1ccccc1)C(C)C` it is -0.876; for `CON=C(C)CCC(=O)OC[C@H]1O[C@H](c2ccccc2)C=C[C@@H]1Oc1ccc(OC)cc1` it is 0.564.
The figure for `CON=CC[C@@H]1C=C[C@H](OC(C)=O)[C@@H](COC(C)=O)O1` is 0.474; for `Cn1c(=O)n2n(c1=O)[C@H]1[C@H](O)[C@@H]3O[C@@H]3C(=O)[C@H]1CC2` it is 0.0242.
The figure for `COc1ccc(COC(=O)NN=C2C[C@@H](O)[C@@H](O)[C@@H]3[C@@H]4C(=O)N(Cc5ccccc5)C(=O)[C@@H]4CC[C@H]23)cc1` is -0.419; for `C#CCCCON=C1C[C@@H](O)[C@@H](O)[C@@H]2[C@@H]3C(=O)N(C(C)(C)C)C(=O)[C@@H]3CC[C@@H]12` it is 0.0416.
`C[C@@H](c1ccccc1)N1C(=O)[C@H]2[C@H]3[C@H](O)[C@H](O)CC(=NO[C@@H]4O[C@H](CO)[C@@H](O)[C@H](O)[C@H]4O)[C@H]3CC[C@H]2C1=O` yielded a composite z-score of 0.189.
In turn, `CCOC(=O)CCN1C(=O)[C@H]2[C@H]3[C@H](O)[C@H](O)CC(=NOCc4ccccc4)[C@H]3CC[C@H]2C1=O` came in with a composite z-score of 0.14.
`CO[C@H]1COC(=O)[C@@H](C)COC(=O)[C@H](COCc2ccccc2)NC(=O)CC=C[C@H]1C` yielded a composite z-score of -0.171.
Under `COc1cccc([C@H]2Oc3ccc(OC)cc3C(=NO[C@@H]3O[C@H](COC(C)=O)[C@@H](OC(C)=O)[C@H](OC(C)=O)[C@H]3OC(C)=O)[C@@H]2O)c1` stands 0.186.
